# From PubChem BioAssay (NCI)
# About 79,000 compounds went through this panel and 15% of them were active in at least one assay; those are over-represented in the sample as a whole. Unmarked numbers belong to inactive results. Activity calls are given as the source filed them. Cut-off read from the data, not from the text of the source: active = growth inhibition above about 70%; inactive = the rest. Where a SMILES comes first, the peptide text is derived from it. The star is where a group is joined. Cbz = O=C(OCc1ccccc1)*; CH2Cl = ClC*
# Key:
# [1] = NCI Yeast Anticancer Drug Screen. Data for the rad50 strain (AID 155);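 note: 0% = growth of vehicle-only cultures of the same strain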; conditions: S. cerevisiae rad50 strain growth inhibition, hits give high values
# Outline: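 Inhibition values express reduced yeast growth in compound-treated cultures relative to vehicle-treated controls.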
# [2] = NCI Yeast Anticancer Drug Screen. Data for the mec2-1 strain (AID 157); conditions: S. cerevisiae mec2-1 strain, hits give high values
# Outline: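 Test agents were screened against the mec2-1 yeast strain, with defined DNA repair or cell cycle alteration. Growth was scored as inhibition against vehicle-only controls.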
# [3] = NCI Yeast Anticancer Drug Screen. Data for the sgs1 mgt1 strain (AID 161);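 note: 0% = growth of cultures given vehicle only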; conditions: S. cerevisiae sgs1 mgt1 strain, hits give high values
# Outline: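 Read-out: growth inhibition vs vehicle controls. Cells: mutant yeast strain deficient in DNA damage repair.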
# [4] = NCI Yeast Anticancer Drug Screen. Data for the cln2 rad14 strain (AID 165);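 note: 0% = growth equal to vehicle treated cultures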; conditions: S. cerevisiae cln2 rad14 strain, hits give high values
# Outline: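 Growth of compound-exposed yeast (cln2 rad14 genotype) measured and expressed as inhibition relative to vehicle.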
# [5] = NCI Yeast Anticancer Drug Screen. Data for the bub3 strain (AID 167); conditions: S. cerevisiae bub3 mutant strain, hits give high values
# Outline: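 Steps: expose the mutant yeast strain to compound; grow alongside vehicle-treated cultures; measure growth; express inhibition against the vehicle cultures.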
# [6] = NCI Yeast Anticancer Drug Screen. Data for the mlh1 rad18 strain (AID 175); conditions: S. cerevisiae mlh1 rad18 strain growth inhibition, hits give high values
# Outline: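 In this whole-cell yeast screen, a strain with altered DNA damage repair is challenged with compound, and its growth is measured against matched vehicle-treated controls.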
# [7] = at 5.0 µM (retest, dose inferred, filed as 0.5)
# [8] = at 50.0 µM (retest, dose inferred, filed as 5.0)
SMILES,"growth inhibition [1, 7]","growth inhibition [1, 8]",growth inhibition ([1]; at 50.0 µM),"growth inhibition [2, 7]","growth inhibition [2, 8]",growth inhibition ([2]; at 50.0 µM),"growth inhibition [3, 7]","growth inhibition [3, 8]",growth inhibition ([3]; at 50.0 µM),"growth inhibition [4, 7]","growth inhibition [4, 8]",growth inhibition ([4]; at 50.0 µM),"growth inhibition [5, 7]","growth inhibition [5, 8]",growth inhibition ([5]; at 50.0 µM),"growth inhibition [6, 7]","growth inhibition [6, 8]",growth inhibition ([6]; at 50.0 µM)
Cc1c(-c2ccc(C(=N)N)cc2)oc(-c2ccc(C(=N)N)cc2)c1C,88% (active),98% (active),89% (active),84% (active),98% (active),90% (active),92% (active),99% (active),88.1% (active),80% (active),96% (active),89% (active),87% (active),99% (active),86% (active),90% (active),97% (active),84.5% (active)
CSCS(=O)C[C@H](CO)NC(=O)/C=C/c1c(C)[nH]c(=O)[nH]c1=O (some centres undefined),26%,98% (active),84.5% (active),26%,86% (active),78.6% (active),25%,98% (active),83% (active),32%,95% (active),62.7%,5%,98% (active),88.7% (active),25%,98% (active),85.1% (active)
Oc1ccc(N=Nc2cc(Cl)ccc2Cl)cc1,92% (active),95% (active),98.5% (active),94% (active),96% (active),98.2% (active),95% (active),95% (active),98.5% (active),94% (active),94% (active),82.5% (active),93% (active),95% (active),98% (active),94% (active),96% (active),97.7% (active)
CC(C)(C)c1cc2c(c(C(C)(C)C)c1O)CC(=O)O2,-6%,74% (active),27.7%,-18%,85% (active),45.5%,-37%,77% (active),57.8%,23%,64%,53.8%,-32%,97% (active),72.5% (active),-3%,84% (active),73.9% (active)
O=C(NCCCl)Nc1c2ccccc2nc2ccccc12,15%,65%,72% (active),8%,39%,41%,4%,23%,24.5%,16%,23%,31.4%,-1%,19%,34.9%,9%,41%,37%
Cc1cccc(C)c1NC(=O)/C(Cl)=C(/Cl)C(=O)O,66%,98% (active),91.2% (active),67%,99% (active),86.2% (active),82% (active),98% (active),88% (active),47%,81% (active),82.8% (active),85% (active),99% (active),90% (active),63%,99% (active),93.8% (active)
CC(=O)/C(=C\c1ccco1)C(=O)Nc1ccccc1,2%,23%,73.1% (active),0%,21%,48.2%,13%,26%,80.2% (active),6%,23%,92.4% (active),-4%,58%,91.2% (active),6%,37%,94.7% (active)
O=C1OC(c2ccc(O)cc2)=C(c2ccccc2)C1c1ccccc1 (centres undefined),9%,36%,99.4% (active),-7%,29%,99.5% (active),-10%,47%,99.5% (active),4%,26%,99.5% (active),2%,29%,99.4% (active),10%,67%,99.5% (active)
CC(C)CC(NC(=O)OCc1ccccc1)C(=O)NC(Cc1ccccc1)C(=O)CCl (stereo not drawn) (Cbz-Leu-Phe-CH2Cl; configuration not given here),43%,62%,28.9%,48%,86% (active),58.5%,27%,46%,53.8%,16%,52%,-8.15%,51%,77% (active),87.5% (active),46%,74% (active),54.9%
Cc1cc(C)[nH]c(=S)n1.[Pt],-1%,-9%,8.7%,0%,-3%,35.2%,-2%,-5%,12.2%,2%,7%,81.3% (active),2%,-2%,21.9%,-2%,-7%,0.5%
CC(=O)N1CC(C)CC2OC3(CCC4C5CCC6CC(O)CCC6(C)C5C(=O)C4C3C)C(C)C21 (centres undefined),10%,98% (active),91.6% (active),1%,98% (active),93.7% (active),19%,97% (active),92.6% (active),26%,98% (active),92.5% (active),14%,98% (active),92.2% (active),-20%,98% (active),91.8% (active)
CC(=O)Sc1ccccc1C(=O)NCc1ccc(Cl)cc1,2%,97% (active),97.8% (active),-8%,98% (active),99% (active),2%,97% (active),97.8% (active),-12%,94% (active),98.5% (active),0%,96% (active),98.5% (active),13%,96% (active),98.7% (active)
COc1cccc(/C=C2\CCCc3ccccc3C2=O)c1,1%,20%,52.4%,7%,45%,22.3%,14%,67%,80.3% (active),-7%,6%,26.6%,72% (active),87% (active),74.4% (active),10%,60%,63.6%
NC(=O)c1c(Cl)nc2n1CCS2,1%,0%,13.8%,0%,-2%,-17.4%,-2%,1%,-1.3%,-2%,-7%,8.4%,-3%,-5%,-4.2%,4%,1%,0.15%
COc1ccc(NC(=O)/C(=C/c2ccccc2)C(C)=O)cc1,59%,98% (active),98.1% (active),57%,99% (active),98.2% (active),53%,98% (active),98.5% (active),19%,95% (active),97.5% (active),65%,98% (active),98.1% (active),68%,99% (active),98.1% (active)
COc1cc2cc[n+]3c4ccc([N+](=O)[O-])cc4ccc3c2cc1OC,73% (active),81% (active),44.8%,14%,73% (active),55.5%,42%,80% (active),70% (active),31%,71% (active),68.3%,43%,81% (active),57.7%,66%,69%,46%
CCCCCCCCCCCCCCCCN(C)c1ccc(S(=O)(=O)O)cc1[N+](=O)[O-],43%,67%,85.5% (active),37%,71% (active),89% (active),50%,62%,90.5% (active),24%,48%,68.6%,60%,79% (active),88.3% (active),59%,73% (active),80.1% (active)
COc1cc(C(c2cc3c(cc2OC(C)=O)OCO3)C(C)C(C)=O)cc(OC)c1OC (centres undefined),3%,84% (active),-8.35%,4%,66%,13.8%,5%,95% (active),0.1%,7%,49%,51.2%,1%,40%,-1.75%,1%,38%,29.1%
